# PubChem BioAssay AID463173 (ICCB-Longwood Screening Facility, Harvard Medical School, 2010)
# In all, about 52,000 compounds went through this assay and about 4,300 (8.3%) were called active. This excerpt belongs to a sample that is enriched for actives. A number with no mark means an inactive call. Rule as the data show it: active = survival mostly below about 52% (no sharp cut-off); inactive = mostly above about 56%.
# Tested on: DeltatarO mutant
# Assay: S. aureus survival, RN4220 and DeltatarO strains – OD600, teichoic acid synthesis inhibitors, primary screen (AID 463173)
# Details: S. aureus RN4220 wild type/DeltatarO growth, OD600, 18 h, hits give low values, screened at 18.75 µg/mL (by protocol)
row,SMILES,survival
1,COc1ccc2c(c1)c1c(c(=O)n(CCc3ccccc3)c(=O)n1Cc1cccc(F)c1)n2C,67%
2,Cc1ccc2c(Sc3ccc(Cl)cc3)c(C(=O)N3CCC(C)CC3)[nH]c2c1,69%
3,CCc1ccc(C(=O)c2cn(CC(=O)NCc3ccc(C)cc3)c3nc(C)ccc3c2=O)cc1,98%
4,CN(C)c1ccc(/C=C/c2nc(-c3ccccc3O)n(-c3ccccc3)n2)cc1,42% (active)
5,Cc1ccccc1-c1nnc(SCC(=O)N(C)c2ccccc2)o1,79%
6,O=C(NC1CCCC1)c1ccc2c(c1)N(Cc1ccc(F)cc1)C(=O)c1ccccc1S2,81%
7,COCCCNC(=O)c1nn(-c2ccc(C)cc2)nc1CO,82%
8,CCCOc1ccc(C2C(=O)N(C3CCC(C)CC3)CC(=O)N2CCC2=CCCCC2)cc1OC (stereo not given),80%
9,CCC12CN3CC(C)(CN(C1)C3c1ccc(O)cc1O)C2=O (stereo not given),78%
10,O=C(CN1CCCN(Cc2ccccc2Cl)S1(=O)=O)Nc1ccc2c(c1)OCCO2,67%
11,CCc1cccc(NC(=O)C(Cc2ccccc2)NS(=O)(=O)c2ccc3c(c2)c(=O)n(C)c(=O)n3C)c1 (stereo not given),54%
12,CCC(C)(C)C(=O)Nc1ccc(Cl)cc1,93%
13,Cc1ccccc1NC(=O)CSCn1nnc2c(=O)[nH]c(Cc3ccc(F)cc3)nc21,55%
14,CCOc1ccc(C(=O)NCC(c2ccc3c(c2)OCO3)N2CCN(c3ccc(F)cc3)CC2)cc1 (stereo not given),87%
15,CCOc1ccc2c(c1)[C@@H]1C=CC[C@@H]1[C@H](c1ccccc1Cl)N2,-10% (active)
16,CCc1ccc(S(=O)(=O)Nc2cc3c(cc2C)n(C)c(=O)c(=O)n3C)cc1,64%
17,CCOC(=O)C1CCCN(CC(=O)N2CCCc3c2c(=O)oc2ccc(OCc4ccccc4)cc32)C1 (stereo not given),121%
18,O=c1c2oc3ccccc3c2n(Cc2cccc(F)c2)c(=O)n1Cc1ccco1,75%
19,CCOc1cc2sc(N3CCC(C(=O)Nc4ccccc4Cl)CC3)nc2cc1Br,77%
20,Cc1c(C(=O)Nc2ccc(F)cc2)sc2nc[nH]c(=O)c12,122%
21,COc1ccc(C2CC3(CC(C)(C)NC(=O)N3)Oc3cc(O)ccc32)cc1 (stereo not given),102%
22,CSc1ncc(C(=O)N2CCN(c3ccc(Cl)cc3)CC2)c(C)n1,106%
23,Cc1ccc(-c2nc(CS(=O)(=O)CC(=O)N3CCN(c4cccc(C)c4C)CC3)c(C)o2)cc1,116%

row,SMILES,survival
1,COc1ccc(-c2cc3ccc(O)c(CN4CCC(C)CC4)c3oc2=O)cc1OC,52% (active)
2,CSc1ccc(CNC(=O)CCn2ccc3cc(S(=O)(=O)N4CCCC4)ccc32)cc1,100%
3,Cc1ccc(CCNC(=O)c2ccc3c(c2)N(Cc2cccc(C)c2)C(=O)c2ccccc2S3(=O)=O)cc1,72%
4,CCOc1cccc(C(=O)N(Cc2ccc(C(C)C)cc2)C2CCS(=O)(=O)C2)c1 (stereo not given),40% (active)
5,CCc1ccc(NC(=O)Cn2nc(SC)c(S(=O)(=O)c3ccc(OC)cc3)c2N)cc1,118%
6,Cc1ccc(-n2c(SCC(=O)N3CCC(C)CC3)nc3c([nH]c4ccccc43)c2=O)cc1,-5% (active)
7,Cc1ccc2nc(-c3cccc(NC(=O)CSc4ccc(Cl)cc4)c3)oc2c1,56%
8,COC(=O)c1cc2sc(Cl)cc2n1Cc1nc(-c2ccc(OC)cc2)oc1C,72%
9,COC(=O)c1cc2oc(C)cc2n1Cc1ccc(C)cc1,69%
10,O=S(=O)(c1cc(Br)c(Br)s1)N1CCN(c2ccccc2)CC1,72%
11,Cc1ccc(Cl)cc1N1CCN(C(=O)c2ccc(NC(=O)c3nsc4ccccc34)cc2)CC1,6% (active)
12,COc1ccccc1C1C=C(c2ccc(Cl)cc2)Nc2nc(-c3ccc(Cl)cc3)nn21 (stereo not given),59%
13,CCn1c2ccccc2c2cc(NC(=O)COc3cccc(C)c3)ccc21,27% (active)
14,Cc1cccc(CSc2nc3cc(C(=O)NC4CCCC4)ccc3c(=O)n2Cc2ccccc2)c1,69%
15,CCc1cccc(C)c1NC(=O)c1cc(C)nc2c1c(C)nn2-c1cccc(Cl)c1C,88%
16,CCn1c(C(=O)NCc2ccccc2C)cc2oc3ccccc3c21,14% (active)
17,N#CC1=C2SCN(C3CCCCC3)CN2C(=O)CC1c1ccc(F)cc1 (stereo not given),87%
18,COc1cc(C(Nc2ccc(S(=O)(=O)NCC3CCCO3)cc2)C(=O)NC(C)(C)C)cc(OC)c1OC (stereo not given),109%
19,Cc1ccc(N2C(=O)SC(Nc3ccccc3)C2=O)cc1 (stereo not given),83%
20,COc1ccc(N2CCN(C(=O)c3cc4c(-c5ccccc5F)nn(C)c4s3)CC2)cc1,65%
21,O=S(=O)(Nc1ccc(-c2ccc(N3CCCCC3)nn2)cc1)c1ccc(OC(F)(F)F)cc1,82%
22,CSc1cccc(NS(=O)(=O)c2cn(C)c(C)n2)c1,75%
23,Cc1cc(C)c(NC(=O)CCS(=O)(=O)c2cc3c(cc2Cl)NC(=O)CO3)c(C)c1,80%

row,SMILES,survival
1,CCc1nc2sc3c(N4CCCCC4)ncnc3c2c2c1CCCC2,175%
2,C=CCNc1nc(Cl)nc(Cl)n1,99%
3,COc1cc(NC(=O)c2nc3cc(C)c(C)cc3n(C)c2=O)cc(OC)c1OC,94%
4,O=C(CSc1cn(CC(=O)N2CCCCC2)c2ccccc12)NCc1ccc(F)cc1,70%
5,Cc1cc(C)c2oc(C(=O)Nc3sc4c(c3C(=O)NCc3ccco3)CCCC4)cc(=O)c2c1,82%
6,O=C1CSC(=Nc2cccc(C(=O)O)c2)N1,82%
7,O=C(Cc1ccccc1)NC1CC(=O)N(c2ccccc2)C1 (stereo not given),87%
8,COc1ccccc1C(=O)Nc1c(C(=O)Nc2ccccc2F)oc2ccccc12,13% (active)
9,Cc1ccc(C(=O)Nc2ccc(-c3nc4ccccc4o3)cc2)cc1Cl,68%
10,CC1CCN(C(=O)Cn2c(SCC(=O)NC(C)(C)C)nc3ccccc32)CC1,92%
11,CCc1ccc(-c2nc(CN3CCCC(C(=O)NCc4ccc(C)cc4)C3)c(C)o2)cc1 (stereo not given),73%
12,Cc1ccc(Nc2c3c(nc4nc(-c5cccs5)nn24)CCCC3)cc1F,20% (active)
13,Cc1c(NC(=O)c2cc(-c3ccc(O)cc3)on2)c(=O)n(-c2ccccc2)n1C,169%
14,CCc1ccc2oc(-c3ccc(NC(=O)c4ccc(OC)c(Br)c4)cc3)nc2c1,60%
15,CCCOc1ccc(CN2C(=O)C(=O)c3cccc(C)c32)cc1,39% (active)
16,CCc1ccccc1N1CC(c2nc3ccccc3n2CCCCOc2ccccc2OC)CC1=O (stereo not given),80%
17,O=C(CN1CCN(C2CCCCC2)C(=O)C1=O)Nc1ccc(Cl)cc1,86%
18,Cc1oc2ncnc(N3CCOCC3)c2c1C(=O)Nc1ccc(Br)cc1F,135%
19,COCCc1nn2c(=O)cc(COC(=O)c3ccccc3C)nc2s1,-5% (active)
20,CCc1ccc(N2CC(C)Cn3c2nc2c3c(=O)n(CC(=O)O)c(=O)n2C)cc1 (stereo not given),77%
21,Cc1oc(-c2ccc(C(=O)Nc3ccccc3F)cc2)nc1COc1ccccc1,94%
22,CC(=O)Nc1ccc(OC(=O)c2ccco2)cc1,71%
23,Cc1ccccc1NC(=O)c1sc2nc(-c3cc4ccccc4oc3=O)[nH]c(=O)c2c1C,52%

row,SMILES,survival
1,COCCn1c(C)cc(O)c(C(c2ccccc2)N2CCN(C)CC2)c1=O (stereo not given),95%
2,CC(C)NC(=O)CCC(=O)N1Cc2ccccc2Oc2ncccc21,0% (active)
3,Cc1ccc(C2=NC(c3ccccc3)=Nc3ccc(Cl)cc3N2)cc1,89%
4,COc1cccc(NC(=O)C(Cc2ccccc2)NS(=O)(=O)c2ccc3c(c2)c(=O)n(C)c(=O)n3C)c1 (stereo not given),79%
5,CCOC(=O)c1c(-c2cccs2)csc1NC(=O)C(F)(F)F,70%
6,CC1C(=O)NN=C1C(=O)N/N=C\c1cccnc1 (stereo not given),87%
7,CCOCCCNC(=O)CN1C(=O)COc2ccc(S(=O)(=O)N3CCCCCC3)cc21,81%
8,O=C(CSc1nc2c(oc3ccccc32)c(=O)[nH]1)Nc1cccc(Cl)c1,37% (active)
9,COc1cccc(-c2ccc3c(N)c(C(=O)c4ccc(F)cc4)sc3n2)c1,17% (active)
10,O=S(=O)(NCCc1nnc2ccc(SCc3cccc(Cl)c3)nn12)c1ccccc1,58%
11,COc1ccccc1NC(=O)Cn1c(SCC(=O)N(C)c2ccccc2)nc2ccccc21,119%
12,Cc1cc(C)n(-c2nc3ccccc3nc2Nc2cc(Cl)ccc2C)n1,130%
13,COc1cc(OC)cc(C(=O)Nc2cc(-c3nc4ccccc4s3)ccc2OC)c1,42% (active)
14,Cc1ccc(NC(=O)C2CCN(S(=O)(=O)c3c(C)noc3C)CC2)cc1,105%
15,O=c1oc2ccccc2c(O)c1CN1CCCCC1,25% (active)
16,COC(=O)c1ccc(NC(=O)CC2C(=O)N(c3cccc(OC)c3)C(=O)N2C(C)C)cc1 (stereo not given),88%
17,Cc1oc(-c2ccccc2F)nc1CSCC(=O)N1CCN(c2ccccc2)CC1,62%
18,CCOc1ccccc1NC(=O)c1cc2c(Cl)nc3ccccc3c2s1,41% (active)
19,COc1cc(OC)cc(C(=O)Nc2cc(NC(=O)c3ccco3)ccc2OC)c1,83%
20,Cc1cc(Nc2cccc(C(F)(F)F)c2)nc2ccc(NC(=O)c3ccc(=O)[nH]c3)cc12,37% (active)
21,CCOC(=O)c1[nH]c2ccccc2c1NC(=O)c1ccc(Br)cc1,95%
